About 2,000 (36%) of roughly 5,500 compounds were called active. About 18% were inconclusive and are not listed. Cut-off read from the data, not from the text of the source: active = normalized growth mostly below about 0.91 (no sharp cut-off); inconclusive = no clear call, values can overlap the other calls; inactive = mostly above about 0.92. The list shows a part of the results.
Assay: chemical genetic growth profiling, strain panel (AID 1159580);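 note: tested at 20 µM; growth read once vehicle control cultures reached saturation at 30 °C; 1 = growth at the plate median or of vehicle wells; lower values mean less growth of the strain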
Settings: growth OD

Measured: normalized growth

COc1cc(OC)c2c(c1Cl)OC1(C2=O)C(O)=CC(=O)CC1C (stereo unspecified)
inactive: S. cerevisiae deletion strains, locus YJR075W, strain HOC1, active compounds read low 1.02 | S. cerevisiae deletion strains, locus YKL009W, strain mrt4, active compounds read low 1.01 | S. cerevisiae deletion strains, locus YKL068W, active compounds read low 0.991 | S. cerevisiae deletion strains, locus YKL085W, strain MDH1 (second series), active compounds read low 1.01 | S. cerevisiae deletion strains, locus YKL085W, strain MDH1, active compounds read low 1.01 | S. cerevisiae deletion strains, locus YKL160W, strain elf1, active compounds read low 1.01 | S. cerevisiae deletion strains, locus YKR001C, strain vps1, active compounds read low 1.03 | S. cerevisiae deletion strains, locus YKR026C, strain gcn3, active compounds read low 1.01 | S. cerevisiae deletion strains, locus YKR091W, strain srl3, active compounds read low 1.01 | S. cerevisiae deletion strains, locus YLL001W, strain dnm1, active compounds read low 1 | S. cerevisiae deletion strains, locus YLL026W, active compounds read low 1.01 | S. cerevisiae deletion strains, locus YLL041C, strain sdh2, active compounds read low 1.01 | S. cerevisiae deletion strains, locus YLR027C, strain aat2, active compounds read low 1.03 | S. cerevisiae deletion strains, locus YLR039C, strain RIC1, active compounds read low 1.08 | S. cerevisiae deletion strains, locus YLR058C, strain SHM2, active compounds read low 1.03 | S. cerevisiae deletion strains, locus YLR102C, strain apc9, active compounds read low 0.991 | S. cerevisiae deletion strains, locus YLR113W, strain HOG1, active compounds read low 1.04 | S. cerevisiae deletion strains, locus YLR221C, strain rsa3, active compounds read low 1.02 | S. cerevisiae deletion strains, locus YLR258W, strain gsy2, active compounds read low 1 | S. cerevisiae deletion strains, locus YLR262C, strain YPT6 (second series), active compounds read low 1.02 | S. cerevisiae deletion strains, locus YLR262C, strain YPT6, active compounds read low 1.06 | S. cerevisiae deletion strains, locus YLR268W, strain sec22, active compounds read low 1.02 | S. cerevisiae deletion strains, locus YLR320W, strain mms22, active compounds read low 1.02 | S. cerevisiae deletion strains, locus YLR342W, strain FKS1 (second series), active compounds read low 1.06 | S. cerevisiae deletion strains, locus YLR342W, strain FKS1, active compounds read low 1.01 | S. cerevisiae deletion strains, locus YLR357W, strain rsc2, active compounds read low 1.02 | S. cerevisiae deletion strains, locus YLR370C, strain arc18, active compounds read low 1.01 | S. cerevisiae deletion strains, locus YLR371W, strain rom2, active compounds read low 1 | S. cerevisiae deletion strains, locus YLR384C, strain iki3, active compounds read low 1.01 | S. cerevisiae deletion strains, locus YLR418C, strain cdc73, active compounds read low 0.992 | S. cerevisiae deletion strains, locus YML016C, strain PPZ1, active compounds read low 1.03 | S. cerevisiae deletion strains, locus YML032C, strain rad52, active compounds read low 1 | S. cerevisiae deletion strains, locus YML120C, strain ndi1, active compounds read low 1.01 | S. cerevisiae deletion strains, locus YML124C, strain tub3, active compounds read low 0.991 | S. cerevisiae deletion strains, locus YMR058W, strain fet3, active compounds read low 1.01 | S. cerevisiae deletion strains, locus YMR078C, strain ctf18, active compounds read low 0.98 | S. cerevisiae deletion strains, locus YMR125W, strain sto1, active compounds read low 1.01 | S. cerevisiae deletion strains, locus YMR129W, active compounds read low 1.01 | S. cerevisiae deletion strains, locus YMR205C, strain PFK2, active compounds read low 1.02 | S. cerevisiae deletion strains, locus YMR223W, strain ubp8, active compounds read low 1.01 | S. cerevisiae deletion strains, locus YMR231W, strain pep5, active compounds read low 0.995 | S. cerevisiae deletion strains, locus YMR307W, strain GAS1, active compounds read low 1.04 | S. cerevisiae deletion strains, locus YNL067W, strain RPL9B, active compounds read low 1.01 | S. cerevisiae deletion strains, locus YNL071W, strain lat1, active compounds read low 1.01 | S. cerevisiae deletion strains, locus YNL128W, strain TEP1, active compounds read low 1.03 | S. cerevisiae deletion strains, locus YNL183C, strain NPR1, active compounds read low 0.932 | S. cerevisiae deletion strains, locus YNL209W, strain ssb2, active compounds read low 1.03 | S. cerevisiae deletion strains, locus YNL233W, strain BNI4, active compounds read low 1.02 | S. cerevisiae deletion strains, locus YNL248C, strain rpa49, active compounds read low 1.01 | S. cerevisiae deletion strains, locus YNL250W, strain rad50, active compounds read low 0.992 | S. cerevisiae deletion strains, locus YNL271C, strain bni1, active compounds read low 0.984 | S. cerevisiae deletion strains, locus YNL298W, strain CLA4, active compounds read low 1.01 | S. cerevisiae deletion strains, locus YNL307C, strain MCK1, active compounds read low 0.993 | S. cerevisiae deletion strains, locus YNL322C, strain KRE1 (second series), active compounds read low 1.01 | S. cerevisiae deletion strains, locus YNL322C, strain KRE1, active compounds read low 1.02 | S. cerevisiae deletion strains, locus YNR049C, strain mso1, active compounds read low 1 | S. cerevisiae deletion strains, locus YNR052C, strain pop2, active compounds read low 0.969 | S. cerevisiae deletion strains, locus YOL006C, strain TOP1, active compounds read low 1.2 | S. cerevisiae deletion strains, locus YOL012C, strain htz1 1.12 | S. cerevisiae deletion strains, locus YOL147C, strain pex11, active compounds read low 1 | S. cerevisiae deletion strains, locus YOR001W, strain rrp6, active compounds read low 1.01 | S. cerevisiae deletion strains, locus YOR061W, strain CKA2, active compounds read low 1.04 | S. cerevisiae deletion strains, locus YOR069W, strain VPS5, active compounds read low 1.02 | S. cerevisiae deletion strains, locus YOR070C, strain gyp1, active compounds read low 1.02 | S. cerevisiae deletion strains, locus YOR080W, strain dia2, active compounds read low 1.01 | S. cerevisiae deletion strains, locus YOR083W, strain WHI5, active compounds read low 1.01 | S. cerevisiae deletion strains, locus YOR106W, strain vam3, active compounds read low 1.02 | S. cerevisiae deletion strains, locus YOR136W, strain idh2, active compounds read low 1 | S. cerevisiae deletion strains, locus YOR144C, strain elg1, active compounds read low 0.996 | S. cerevisiae deletion strains, locus YOR184W, strain ser1, active compounds read low 1.04 | S. cerevisiae deletion strains, locus YOR231W, strain MKK1, active compounds read low 0.978 | S. cerevisiae deletion strains, locus YOR265W, strain rbl2, active compounds read low 1 | S. cerevisiae deletion strains, locus YOR270C, strain vph1, active compounds read low 1.05 | S. cerevisiae deletion strains, locus YOR290C, strain snf2, active compounds read low 1.02 | S. cerevisiae deletion strains, locus YOR316C, strain cot1, active compounds read low 0.992 | S. cerevisiae deletion strains, locus YPL051W, strain arl3, active compounds read low 0.999 | S. cerevisiae deletion strains, locus YPL078C, strain atp4, active compounds read low 1.01 | S. cerevisiae deletion strains, locus YPL106C, strain sse1, active compounds read low 1 | S. cerevisiae deletion strains, locus YPL240C, strain hsp82, active compounds read low 1 | S. cerevisiae deletion strains, locus YPL256C, strain CLN2, active compounds read low 0.979 | S. cerevisiae deletion strains, locus YPR119W, strain clb2, active compounds read low 0.986 | S. cerevisiae deletion strains, locus YPR141C, strain kar3, active compounds read low 0.988 | S. cerevisiae deletion strains, locus YPR163C, strain tif3, active compounds read low 0.995 | S. cerevisiae deletion strains, locus YPR167C, strain met16, active compounds read low 0.997 | S. cerevisiae deletion strains, strain wtn01, active compounds read low 1.04 | S. cerevisiae strains, strain wild type, active compounds read low 1.04

— PubChem BioAssay AID1159580 (chemical genetic matrix, 2015)
